Experimental data as given in PubChem BioAssay AID651605 (National Center for Advancing Translational Sciences (NCATS), 2012).
Results filed as inconclusive are left out. Active and inactive are the calls of the source. Calls follow the shape of the dose curve; as a rule, active = well fitted inhibition curve with a large enough effect; inconclusive = small, poorly fitted or top-dose-only effect; inactive = flat fitted curve, though single readings scatter.

The molecules below were run against Ubiquitin carboxyl-terminal hydrolase 1 (Homo sapiens) (UniProt O94782) (assay: Inhibitors of USP1/UAF1: SAR in Primary Assay). Conditions: Recombinant USP1/UAF1, Ub-Rhodamine cleavage fluorescence; series mostly up to 57.1 µM; activity change, negative = inhibition: at the top concentration.
Text: Deubiquitinating enzymes (DUBs) are a class of enzymes that can cleave isopeptide bond formed between the C-terminal carboxylate of ubiquitin and a lysine side-chain amino group on the target protein. Among them, ubiquitin specific proteases (USPs) constitute the largest DUB family. Human USPs are emerging as promising targets for pharmacological intervention because of their connection to a number of human diseases, including prostate, colon and breast cancer (1, 2), pediatric acute lymphoblastic leukemia (3), and familial cylindromatosis (4). The advantage of inhibiting USPs lies in the potential specificity of therapeutic intervention that can lead to better efficacy and reduce nonspecific side effects. In a collaboration between the University of Delaware and the NIH Chemical Genomics Center, a high-throughput screen assay was developed to screen for USP1/UAF1 inhibitors (5). This assay was used to test the analogs that were synthesized based on SAR around the original hit. NIH Chemical Genomics Center [NCGC] NIH Molecular Libraries Probe Centers Network [MLPCN] MLPCN Grant: DA030552-01 Assay Submitter (PI): Zhihao Zhuang, University of Delaware 1. Priolo, C., et al. (2006) The isopeptidase USP2a protects human prostate cancer from apoptosis. Cancer Res 66, 8625-8632 2. Popov, N., et al. (2007) The ubiquitin-specific protease USP28 is required for MYC stability. Nat Cell Biol 9, 765-774 3. De Pitta, C., et al. (2005) A leukemia-enriched cDNA microarray platform identifies new transcripts with relevance to the biology of pediatric acute lymphoblastic leukemia. Haematologica 90, 890-898 4. Kovalenko, A., et al. (2003) The tumour suppressor CYLD negatively regulates NF-kappaB signalling by deubiquitination. Nature 424, 801-805 5. Chen, J., et al. (2011) Selective and cell-active inhibitors of the USP1/ UAF1 deubiquitinase complex reverse cisplatin resistance in non-small cell lung cancer cells. Chem Bio 18(11):1390-400.
3 microliters of reagents (buffer in columns 3 and 4 as negative control and 1nM USP1/UAF1 complex in columns 1, 2, and 5-48) are dispensed into Greiner black solid bottom 1536-well assay plates. Compounds are then transferred via Kalypsys pin tool equipped with 1536-pin array (10nl slotted pins, V&P Scientific, San Diego, CA). Following an incubation step of 15 min at room temperature, 1ul of Ub-Rho substrate (150nM final concentration) is added to initiate the reaction. The plates are immediately centrifuged at 1000 rpm for 15 seconds, and subsequently transferred to a ViewLux high-throughput CCD imager (PerkinElmer) wherein kinetic measurements of fluorescence are acquired using 480 nm excitation/540 nm emission filter set (6 reads every 60 seconds, see Table 1). All reagents are diluted in an assay buffer consisting of 50mM HEPES (pH 7.8), 0.5mM EDTA, 0.1 mg/ml BSA, 1mM TCEP, and 0.01% Tween-20.

Sequence of Ubiquitin carboxyl-terminal hydrolase 1 (Homo sapiens) (O94782 whole entry, looked up): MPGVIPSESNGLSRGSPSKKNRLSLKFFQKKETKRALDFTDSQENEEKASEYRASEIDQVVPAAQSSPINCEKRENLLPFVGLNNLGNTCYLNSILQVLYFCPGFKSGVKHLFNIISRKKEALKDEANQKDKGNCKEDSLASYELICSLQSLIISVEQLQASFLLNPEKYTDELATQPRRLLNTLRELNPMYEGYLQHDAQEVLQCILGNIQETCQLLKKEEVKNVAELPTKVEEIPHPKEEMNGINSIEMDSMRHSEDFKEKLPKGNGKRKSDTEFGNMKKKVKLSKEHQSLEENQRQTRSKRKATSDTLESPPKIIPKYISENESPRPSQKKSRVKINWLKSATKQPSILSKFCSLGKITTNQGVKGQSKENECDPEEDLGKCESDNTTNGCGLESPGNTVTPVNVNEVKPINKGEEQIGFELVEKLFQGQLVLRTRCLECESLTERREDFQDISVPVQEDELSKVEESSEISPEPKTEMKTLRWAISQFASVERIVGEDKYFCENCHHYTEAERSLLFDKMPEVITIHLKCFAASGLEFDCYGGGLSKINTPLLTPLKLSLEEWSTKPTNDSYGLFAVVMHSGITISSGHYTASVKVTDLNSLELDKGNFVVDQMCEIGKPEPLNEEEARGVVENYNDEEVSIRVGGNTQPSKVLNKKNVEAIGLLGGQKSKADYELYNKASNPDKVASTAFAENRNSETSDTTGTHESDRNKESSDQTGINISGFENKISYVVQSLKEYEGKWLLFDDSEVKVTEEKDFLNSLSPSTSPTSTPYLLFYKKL

Potency, active:
CC(C)c1ccccc1-c1ncc(F)c(NC(C)(C)c2ccc(-c3cccnc3)cc2)n1 192 nM, Fc1cnc(-c2ccccc2C(F)F)nc1NCc1ccc(-c2ccn[nH]2)cc1 1520 nM, Cc1cnc(-c2ccccc2C(C)C)nc1NCc1ccc(-c2cccc(S(N)(=O)=O)c2)cc1 215 nM, CC(=O)c1ccccc1-c1ncc(C)c(NCc2ccc(-c3cccnc3)cc2)n1 7640 nM, Cc1cnc(-c2ccccc2C(C)C)nc1NCc1ccc(-c2nn[nH]n2)cc1 3830 nM, FC(F)(F)c1ccccc1-c1nc(NCc2ccc(-c3cccnc3)cc2)c2sccc2n1 857 nM, N#Cc1c(-c2ccccc2C(F)(F)F)nc2ccccc2c1NCc1ccc(-c2cccnc2)cc1 9610 nM, FC(F)(F)c1ccccc1-c1nc(NCc2ccc(N3CCOCC3)cc2)c2ccccc2n1 7640 nM, FC(F)c1ccccc1-c1nc(NCc2ccc(-c3cccnc3)cc2)c2ccccc2n1 1360 nM, Cc1cnc(-c2ccccc2C(C)C)nc1NCc1ccc(C2CCCNC2)cc1 (stereo not given) 7640 nM, Cc1cnc(-c2ccccc2C(F)F)nc1NCc1ccc(-n2ccnn2)cc1 482 nM, FC(F)(F)c1ccccc1-c1nc2c(c(NCc3ccc(-c4cccnc4)cc3)n1)CCC2 681 nM, Cc1cnc(-c2ccccc2C(F)F)nc1NCc1ccc(-c2cccnc2)cc1 341 nM, CN(Cc1ccc(-c2ccccc2)cc1)c1nc(-c2ccccc2C(F)(F)F)nc2ccccc12 4290 nM, FC(F)(F)c1ccccc1-c1nc(NCc2ccc(C3CCCCC3)cc2)c2ccccc2n1 6810 nM, Cc1cnc(-c2ccccc2C(C)C)nc1NCC1CCN(c2cccnc2)CC1 48.2 nM, Cc1ccc(-c2ccc(CNc3nc(-c4ccccc4C(C)C)ncc3F)cc2)cn1 76.4 nM, CC(C)c1ccccc1-c1ncc(F)c(NC(C)(C)c2ccc(-n3ccnn3)cc2)n1 4820 nM, Cc1ccc(-c2ccc(CNc3nc(-c4ccccc4C(C)C)ncc3C)cc2)cn1 42.9 nM, Fc1ccccc1-c1nc(NCc2ccc(-c3cccnc3)cc2)c2ccccc2n1 3410 nM, CC(C)c1ccccc1-c1ncc(F)c(NCc2ccc(-c3cccnc3)cc2)n1 60.7 nM, FC(F)(F)c1cc(-c2ccc(CNc3nc(-c4ccccc4C(F)(F)F)nc4ccsc34)cc2)ccn1 3410 nM, CC(C)c1ccccc1-c1nc2c(c(NCc3ccc(-c4cccnc4)cc3)n1)CCNC2 482 nM, CSc1cnc(-c2ccccc2C(C)C)nc1NCc1ccc(-c2cccnc2)cc1 85.7 nM, Cc1cnc(-c2ccccc2CO)nc1NCc1ccc(-c2cccnc2)cc1 8570 nM, O=[N+]([O-])c1ccccc1-c1nc(NCc2ccc(-c3cccnc3)cc2)c2ccccc2n1 4290 nM, Cc1cnc(-c2ccccc2C(C)O)nc1NCC1CCN(c2cccnc2)CC1 (stereo not given) 2410 nM, Fc1cnc(-c2ccccc2C(F)F)nc1NCC1CCN(c2cnccn2)C1 (stereo not given) 21500 nM, Fc1cnc(-c2ccccc2C(F)F)nc1NCc1ccc(-c2cccnc2)cc1 1210 nM, CCc1ccccc1-c1nc(NCc2ccc(-c3cccnc3)cc2)c2ccccc2n1 607 nM, COc1ccccc1-c1nc(NCc2ccc(-c3cccnc3)cc2)c2ccccc2n1 681 nM, Cc1ccc(-c2ccc(CN(C)c3nc(-c4ccccc4C(C)C)ncc3C)cc2)cn1 541 nM, Cc1cnc(-c2ccccc2C(C)C)nc1NC(C)c1ccc(-c2cccnc2)cc1 (stereo not given) 136 nM, Cc1cnc(-c2ccccc2OC(C)C)nc1NCc1ccc(-n2ccnn2)cc1 429 nM, CC(C)c1ccccc1-c1nccc(NCc2ccc(-c3ccnc(C(F)(F)F)c3)cc2)n1 764 nM

Activity change, negative = inhibition, inactive:
Cc1cnc(-c2ccccc2C2COC2)nc1NCc1ccc(-n2ccnn2)cc1 -9.72%, FC(F)(F)c1ccc(-c2nc(NCc3ccc(-c4ccnc(C(F)(F)F)c4)cc3)c3ccccc3n2)cc1 -12.9%, Nc1nc(NCc2ccc(-c3cccnc3)cc2)c2ccccc2n1 -16.9%, Cc1cnc(-c2ccccc2C2COC2)nc1NCC1CCN(c2cccnc2)CC1 -6.08%, FC(F)(F)c1cccc(-c2nc(NCc3ccc(-c4ccnc(C(F)(F)F)c4)cc3)c3ccccc3n2)c1 -0.42%
